From PubChem
Tb PYK inh: T. brucei pyruvate kinase inhibition. 410,000 compounds, 0.12% hits. TbPYK enzyme, Kinase-Glo Plus ATP luminescence, 45 min. Potency, µM (highest dose often 76.8 µM), inactives show top-dose activity, negative = inhibition, usual class: inhibitors. Q57TT1; further: on the % scale 0 is the no-effect control and ±100 the full control effect; nearly all actives have a fitted effect of over 50% in size
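Readout: single end-point luminescence (Kinase-Glo Plus, 10 min). Reaction conditions were TbPYK/substrate plus 130 uM ADP, 45 min at RT, pH 7.2 TEA buffer. No-enzyme wells served as controls, and data were normalized before concentration-response fitting.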
Sm TGR block: S. mansoni TGR enzyme inhibition. 360,000 compounds, 3% hits. AID 485364. purified TGR, DTNB reduction, TNB absorbance 405 nm. Q962Y6. Potency, µM (doses to about 114 µM), for the others: at the highest dose activity change, negative = inhibition, usual class: inhibitors; further: on the % scale 0 is the no-effect control and ±100 the full control effect; nearly all actives have a fitted effect of over 60% in size
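TGR 20 nM + NADPH 100 uM (dispensed conc.), cpd preinc 15 min RT; start with NADPH (500 uM addition) then DTNB (15 mM addition). Kinetic TNB absorbance, 405 nm filter. Four-parameter Hill fit across titration.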
NS1 inh: influenza NS1 inhibition; 270,000 compounds, 0.4% hits; Potency, µM (series often up to 46.1 µM), inactives show at the highest dose activity, positive = more growth; calls by dose curve; further: actives are rising curves; nearly all actives have a fitted effect of over 50% in size
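Recovery from NS1-induced slow growth read by OD600 in budding yeast switched to galactose assay medium (pH 6.0, -URA) at 1:100 dilution. Compound 23 nl per well; the matching strain lacking NS1 serves as control.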
LmPK inh: blocks Leishmania mexicana pyruvate kinase activity; 290,000 compounds, 0.37% hits; Q27686; purified LmPK, Kinase-Glo ATP luminescence, 1 h; Potency, µM (titrated, usually from 57.5 µM), for inactives: top-dose activity change, negative = inhibition, hits mostly inhibitors; further: on the % scale 0 is the no-effect control and ±100 the full control effect
Target sequence (Q27686 whole entry, looked up): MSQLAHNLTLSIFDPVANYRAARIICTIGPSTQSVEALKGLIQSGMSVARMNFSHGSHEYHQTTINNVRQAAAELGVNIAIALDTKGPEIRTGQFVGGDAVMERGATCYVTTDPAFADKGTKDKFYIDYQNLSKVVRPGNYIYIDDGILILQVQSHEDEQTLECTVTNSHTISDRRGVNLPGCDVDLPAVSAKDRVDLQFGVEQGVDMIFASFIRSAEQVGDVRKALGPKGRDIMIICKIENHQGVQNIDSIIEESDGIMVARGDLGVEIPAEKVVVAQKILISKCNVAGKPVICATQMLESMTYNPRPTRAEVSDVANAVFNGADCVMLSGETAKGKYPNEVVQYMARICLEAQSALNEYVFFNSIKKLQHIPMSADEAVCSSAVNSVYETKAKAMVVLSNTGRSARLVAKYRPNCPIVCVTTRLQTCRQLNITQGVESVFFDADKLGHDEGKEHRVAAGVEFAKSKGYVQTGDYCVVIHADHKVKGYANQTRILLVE
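In 50 mM imidazole pH 7.2 with 7 mM MgCl2, LmPK (0.1 nM) turned over PEP (0.5 mM) and ADP (0.1 mM) for 1 h at room temperature. Luciferase read-out of ATP.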
SARS PLpro yeast: SARS-CoV PLP inhibition in yeast; S. cerevisiae expressing SARS-CoV PLpro, growth rescue; Potency, µM (highest dose often 32.9 µM), inactives show at the highest dose activity, positive = growth rescue, most hits filed as activators; 330,000 compounds, 0.19% hits; AID 485353; calls by dose curve; further: 0% is about no effect; nearly all actives have a fitted effect of over 55% in size
RE007 growth inh: less growth of the S. pombe RE007 Vpr strain; Potency, µM (top dose mostly 92.2 µM), for the others: at the highest dose activity change, negative = less growth, actives largely listed as inhibitors; AID 651644; S. pombe RE007 Vpr strain, BacTiter-Glo ATP luminescence, 24 h; 360,000 compounds, 0.21% hits; active means well fitted falling curve with a large enough effect; inconclusive means small, poorly fitted or top-dose-only effect; inactive means no such curve, though single readings can be large or run the other way; further: on the % scale 0 is the no-effect control and ±100 the full control effect; nearly all actives have a fitted effect of over 50% in size
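Fission yeast RE007 carrying one integrated HIV-1 vpr copy, seeded at OD 0.01 in PMG+AL medium with 23 nL pinned compound. Grown 24 h at 30 degrees; viability read by BacTiter-Glo luminescence after 5 min.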
Starred values were filed as active, the others as inactive; ? = inconclusive; nt = no result given; [ ] = remark or other dose. Most compounds without a hit are left out; they make up all but 3.3% or so of the library. Unless noted, the call rests on the fitted dose curve; in most records, active means well fitted curve in the direction sought with a large enough effect; inconclusive means small, poorly fitted or top-dose-only effect, or another doubt; inactive means no such curve, though single readings can be large; an effect the other way counts as inactive or inconclusive. Potency means the concentration at half of the fitted maximal effect.

SMILES	Tb PYK inh	Sm TGR block	NS1 inh	LmPK inh	SARS PLpro yeast	RE007 growth inh
C/C=C\C=C/C(=O)Nc1cccc(C2=NOC3(C2)C[C@@H](C(N)=O)N(C(=O)[C@H]2CCC(=O)N2)C3)c1 (stereo partly specified)	-13%	3.5µM*	2%	-4%	0%	0%
CC1(C)CC(=O)C(=CN2CCOCC2)C(=O)C1	-12%	7.1µM*	12%	21%	1%	0%
Cc1cccc(-c2nnc(SCc3cc(=O)c4cccc(Cl)c4[nH]3)n2C)c1	-6%	1%	nt	nt	nt	nt
N#CC1(c2ccccc2)CCN(C2CC(=O)N(c3cccc(F)c3)C2=O)CC1 (stereo unspecified)	1%	45µM*	-6%	10%	-5%	?
S=C(Nc1nc2c(s1)CCCC2)NC1CC1	-11%	2.5µM*	4%	3%	12%	-10%
Cc1ccc(N2C(=O)NC(=O)/C(=C\c3cc(C)n(-c4cc(C(=O)O)cc(C(=O)O)c4)c3C)C2=O)cc1	-3%	7.9µM*	6%	-2%	0%	26%
S=C1N[C@H](c2ccccc2)N[C@H](c2ccccc2)S1	nt	nt	0%	nt	nt	nt
COc1ccccc1-c1noc(-c2ccncc2)n1	-4%	-5%	-3%	?	-5%	-23%
c1ccc(C2CC3CC(c4ccco4)N2O3)cc1 (stereo unspecified)	2%	35µM*	19%	2%	5%	-19%
COc1ccc(NC(=O)c2oc3ccccc3c2NC(=O)C23CC4CC(CC(C4)C2)C3)c(OC)c1	1%	-1%	nt	nt	nt	nt
C/C=C\C=C/C(=O)Nc1cccc(C2=NOC3(C2)C[C@@H](C(N)=O)N(C(=O)C2(C)CC2)C3)c1 (stereo partly specified)	-30%	1.8µM*	-6%	3%	2%	-4%
CC1Cc2ccccc2N1Cc1cc(=O)n2ccsc2n1 (stereo unspecified)	-20%	22µM*	13%	0%	-13%	-4%
O=C(CSc1nnc(CNC(=O)c2c(F)cccc2F)o1)NCc1ccc(F)cc1	2%	28µM*	7%	-12%	4%	-1%
CCSc1nnnn1-c1ccccc1	-6%	0%	0%	0%	3%	-6%
O=C(Nc1ccc2oc(-c3cccnc3)nc2c1)c1ccc(-c2ccccc2OC(F)(F)F)o1	-2%	?	nt	nt	nt	nt
O=C(Nc1ccccc1N1CCOCC1)C1Cc2ccccc2CN1C(=O)c1ccco1 (stereo unspecified)	4%	?	6%	3%	2%	15%
O=C(O)CSc1cc(-c2ccccc2)nc2ccccc12	nt	nt	-5%	nt	nt	nt
O=C(O)c1cccc(Cn2c(Cl)c(/C=N/Nc3ccccc3)sc2=O)c1	-27%	3.5µM*	nt	5%	0%	19%
CCc1nnc2c(Nc3ccc(N(CC)CC)cc3C)nc3ccccc3n12	8%[15.4 µM]	-32%	nt	nt	nt	nt
Cc1nnc2ccc(-c3ccc(NC(=O)c4ccco4)cc3)nn12	4%	32µM*	nt	11%	0%	39%
CCCC(=O)N(c1ccc2oc3c(c2c1)CCCC3)S(=O)(=O)c1cc(C)ccc1C	4%	7%	nt	nt	nt	nt
COc1ccc(C(=O)Oc2cccc3cccnc23)cc1[N+](=O)[O-]	0%	0%	-43%	6%	-6%	63µM*
Cc1ccc2nc(-c3ccccc3N)[nH]c2c1	-10%	nt	-10%	?	-5%	?
CC(=O)N1CCc2cc(CNC(=O)Nc3cc(Cl)ccc3C)ccc21	4%	6%	nt	nt	nt	nt
Cc1cc2c(ccc3[nH]onc32)n1	4%	32µM*	-21%	-1%	-12%	-2%
SMILES	Tb PYK inh	Sm TGR block	NS1 inh	LmPK inh	SARS PLpro yeast	RE007 growth inh
CCC(C)/C=C(C)/C=C/C1=CC2=C(Cl)C(=O)C(C)(OC(C)=O)C(=O)C2=CO1 (stereo unspecified)	1%	-21%	9%	-29%	5%	-13%
Cc1ccccc1CN(C)C1CCN(C)CC1	1%	3%	0%	-5%	1%	-18%
O=C(/C=C/c1ccc(O)cc1)c1ccc(NC2=C(N3CCCCC3)C(=O)c3ccccc3C2=O)cc1	-7%	25µM*	26%	-19%	-1%	-6%
Cc1ccc2[nH]c3c(c2c1)CN(C(=O)CN1CCCCC1)CC3	-2%	-10%	-2%	7%	-4%	-1%
Cc1ccc(N2CC(C)Cn3c2nc2c3c(=O)n(Cc3cccc(Cl)c3)c(=O)n2C)cc1 (stereo unspecified)	0%	-4%	nt	nt	nt	nt
COc1ccc(Cl)cc1NC(=O)[C@H]1O[C@@H]2OC(C)(C)O[C@@H]2[C@H]2OC(C)(C)O[C@H]21	2%	2%	nt	nt	nt	nt
O=C1NCCN1CCN1CCC(c2cn(-c3ccc(F)cc3)c3ccc(Cl)cc23)CC1	4%	nt	nt	nt	nt	nt
Nc1ccc(S(=O)(=O)c2ccc(NCN3C(=O)NC(=O)C(=O)C3=O)cc2)cc1	nt	nt	8%	nt	nt	nt
CC(C)[C@@H](C)/C=C\[C@@H](C)[C@@H]1CC[C@H]2C3=CC=C4C[C@@H](O)CC[C@]4(C)[C@H]3CC[C@]21C	nt	nt	-1%	nt	nt	nt
COc1ccc(OC)c(Nc2nc(=O)c3cccnc3s2)c1	35µM*	nt	8%	2%	-2%	-3%
COc1ccc(N2CCN(C(c3ccccc3OC)c3nnnn3Cc3ccco3)CC2)cc1 (stereo unspecified)	-6%	-8%	-51%	8%	-17%	-22%
CC(=O)Oc1ccc(C(=O)[C@H]2[C@H]3C(=O)N(c4ccc(C)cc4C)C(=O)[C@H]3[C@@H]3C=CC=NN32)cc1	-6%	18µM*	11%	3%	0%	9%
CCOc1ccc(Cn2c(CNS(=O)(=O)c3ccc(C(C)(C)C)cc3)nc3cccnc32)cc1	-2%	5%	nt	nt	nt	nt
O=[N+]([O-])c1nn(-c2ccc3c(c2)OCCO3)n(O)c1=NC1CCCCCC1	4%	35µM*	-59%	3%	-18%	2%
CC(C)N1CCN(C(=O)c2ccc(NC(=O)c3ccc(Br)o3)cc2)CC1	-4%	22µM*	nt	nt	-4%	4%
CC(=O)OCCCNc1cc(SCc2ccco2)c2nonc2c1[N+](=O)[O-]	-7%	7.1µM*	0%	-1%	18%	-13%
CCOc1ccc(N2C(=O)CC(Sc3n[nH]c(-c4ccccc4)n3)C2=O)cc1 (stereo unspecified)	-29%	0.63µM*	-61%	17%	-6%	?
Cc1ccc(Cl)cc1NC(=O)Cn1c(SCC(=O)NCc2ccccc2)nc2ccccc21	1%	0%	nt	nt	nt	nt
CC(Cl)C(=O)NC(=O)NC12CC3CC(CC(C3)C1)C2 (stereo unspecified)	-6%	-15%	-18%	7%	-3%	45%
CCN(CC)c1ccc(C=C2C(=O)NC(=S)NC2=O)cc1	?	16µM*	1%	-18%	2%	8%
